Test results taken from the supplement of paper PMC9446081.
± gives the standard deviation of the averaged measurements.

Legend:
Assay in all cases: relative enzymatic activity vs untreated control (fraction); higher = less inhibition
Conditions in all cases: 100 µM; incubation time: 2 h at 37 C
DNA gyrase = tested on: DNA gyrase
Procedure: (§1)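 In vitro enzymatic inhibition assays (ProFoldin kits) for 12 purified essential E. coli enzymes or complexes, each treated with 218 active antibacterial compounds at 100 µM for 2 h at 37°C. Read-outs were fluorescence or absorbance (phosphate detection, dye binding), converted to activity via standard curves and expressed relative to untreated DMSO controls.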

DNA helicase = DNA helicase (UniProt P0ACB1)
DNA helicase, sequence (P0ACB1 whole entry): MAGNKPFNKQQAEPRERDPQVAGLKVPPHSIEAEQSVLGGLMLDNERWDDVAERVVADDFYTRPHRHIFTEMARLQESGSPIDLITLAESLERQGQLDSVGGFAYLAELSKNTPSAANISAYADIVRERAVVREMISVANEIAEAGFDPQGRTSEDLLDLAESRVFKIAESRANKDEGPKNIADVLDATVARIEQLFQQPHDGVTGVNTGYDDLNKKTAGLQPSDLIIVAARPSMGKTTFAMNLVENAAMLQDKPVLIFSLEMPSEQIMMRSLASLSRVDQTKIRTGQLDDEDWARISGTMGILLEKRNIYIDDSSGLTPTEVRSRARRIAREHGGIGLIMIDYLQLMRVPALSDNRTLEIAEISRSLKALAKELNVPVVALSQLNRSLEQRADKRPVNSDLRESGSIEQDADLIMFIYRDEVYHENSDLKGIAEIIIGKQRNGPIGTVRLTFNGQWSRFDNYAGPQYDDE
Procedure: as §1

DNA ligase = DNA ligase (UniProt B1XA82)
DNA ligase, sequence (B1XA82 whole entry): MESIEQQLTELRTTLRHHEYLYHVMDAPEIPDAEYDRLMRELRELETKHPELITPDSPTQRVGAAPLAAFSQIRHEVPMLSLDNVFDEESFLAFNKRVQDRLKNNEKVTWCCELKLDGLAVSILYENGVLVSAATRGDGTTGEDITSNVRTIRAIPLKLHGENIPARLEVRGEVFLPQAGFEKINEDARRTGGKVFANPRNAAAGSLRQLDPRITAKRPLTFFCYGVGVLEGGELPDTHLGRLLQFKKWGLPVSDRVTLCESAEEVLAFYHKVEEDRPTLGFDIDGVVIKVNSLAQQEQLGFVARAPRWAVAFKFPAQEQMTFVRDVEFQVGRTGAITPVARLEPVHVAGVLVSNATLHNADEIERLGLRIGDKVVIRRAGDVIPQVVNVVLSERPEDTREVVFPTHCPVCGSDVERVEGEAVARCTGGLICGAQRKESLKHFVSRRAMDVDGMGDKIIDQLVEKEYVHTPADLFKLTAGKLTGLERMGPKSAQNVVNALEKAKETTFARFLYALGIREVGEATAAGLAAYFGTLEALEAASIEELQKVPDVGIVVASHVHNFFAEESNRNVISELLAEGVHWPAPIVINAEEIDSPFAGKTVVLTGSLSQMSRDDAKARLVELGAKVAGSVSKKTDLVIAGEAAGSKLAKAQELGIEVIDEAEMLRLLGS
Procedure: as §1

DNA polymerase = DNA polymerase (UniProt P10443)
DNA polymerase, sequence (P10443 whole entry): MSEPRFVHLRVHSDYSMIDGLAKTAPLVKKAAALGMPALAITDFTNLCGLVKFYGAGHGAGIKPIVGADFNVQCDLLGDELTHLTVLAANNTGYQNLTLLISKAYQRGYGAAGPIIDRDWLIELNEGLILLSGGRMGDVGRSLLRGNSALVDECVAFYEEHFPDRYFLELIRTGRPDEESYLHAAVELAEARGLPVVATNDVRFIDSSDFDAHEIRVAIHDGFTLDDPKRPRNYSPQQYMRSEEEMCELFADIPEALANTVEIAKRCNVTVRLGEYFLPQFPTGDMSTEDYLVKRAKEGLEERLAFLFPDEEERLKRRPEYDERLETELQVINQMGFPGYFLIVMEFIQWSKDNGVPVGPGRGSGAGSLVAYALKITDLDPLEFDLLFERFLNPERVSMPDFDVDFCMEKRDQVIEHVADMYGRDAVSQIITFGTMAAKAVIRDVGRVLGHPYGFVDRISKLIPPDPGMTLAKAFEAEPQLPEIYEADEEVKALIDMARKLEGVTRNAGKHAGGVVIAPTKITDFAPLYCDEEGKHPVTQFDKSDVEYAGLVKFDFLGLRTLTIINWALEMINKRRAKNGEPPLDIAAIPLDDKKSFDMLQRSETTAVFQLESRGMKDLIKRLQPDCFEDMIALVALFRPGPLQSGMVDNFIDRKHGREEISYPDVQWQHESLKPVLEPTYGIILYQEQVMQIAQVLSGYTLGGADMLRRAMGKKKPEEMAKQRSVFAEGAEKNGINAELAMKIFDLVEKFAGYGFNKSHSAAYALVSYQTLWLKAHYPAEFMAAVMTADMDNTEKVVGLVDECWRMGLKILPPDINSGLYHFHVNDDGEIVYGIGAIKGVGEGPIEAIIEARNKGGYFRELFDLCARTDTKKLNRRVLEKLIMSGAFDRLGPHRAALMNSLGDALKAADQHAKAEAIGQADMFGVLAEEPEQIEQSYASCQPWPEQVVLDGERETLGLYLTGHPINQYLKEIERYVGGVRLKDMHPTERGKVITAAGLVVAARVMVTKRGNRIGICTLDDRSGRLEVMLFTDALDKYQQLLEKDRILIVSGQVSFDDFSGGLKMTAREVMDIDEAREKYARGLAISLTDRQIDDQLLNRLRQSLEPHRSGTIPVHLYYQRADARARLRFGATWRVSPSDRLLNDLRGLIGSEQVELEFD
Procedure: as §1

DNA primase = DNA primase (UniProt P0ABS7)
DNA primase, sequence (P0ABS7 whole entry): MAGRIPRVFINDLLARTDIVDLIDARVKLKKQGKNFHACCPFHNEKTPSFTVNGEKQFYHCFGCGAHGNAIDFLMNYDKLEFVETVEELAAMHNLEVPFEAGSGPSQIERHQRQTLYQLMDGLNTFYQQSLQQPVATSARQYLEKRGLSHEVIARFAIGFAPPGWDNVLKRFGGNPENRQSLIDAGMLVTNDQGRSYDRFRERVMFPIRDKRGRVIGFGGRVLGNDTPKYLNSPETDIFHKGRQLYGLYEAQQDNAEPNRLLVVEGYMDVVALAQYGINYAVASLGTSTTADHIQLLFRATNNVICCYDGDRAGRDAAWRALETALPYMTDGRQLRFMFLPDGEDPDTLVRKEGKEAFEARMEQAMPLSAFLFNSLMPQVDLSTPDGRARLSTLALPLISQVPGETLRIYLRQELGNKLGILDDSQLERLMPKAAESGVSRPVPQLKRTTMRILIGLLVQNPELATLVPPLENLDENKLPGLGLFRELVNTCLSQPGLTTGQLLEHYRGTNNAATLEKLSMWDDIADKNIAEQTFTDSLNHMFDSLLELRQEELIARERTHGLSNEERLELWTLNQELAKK
Procedure: as §1

GlmU = GlmU (UniProt A7ZTU1)
GlmU, sequence (A7ZTU1 whole entry, looked up): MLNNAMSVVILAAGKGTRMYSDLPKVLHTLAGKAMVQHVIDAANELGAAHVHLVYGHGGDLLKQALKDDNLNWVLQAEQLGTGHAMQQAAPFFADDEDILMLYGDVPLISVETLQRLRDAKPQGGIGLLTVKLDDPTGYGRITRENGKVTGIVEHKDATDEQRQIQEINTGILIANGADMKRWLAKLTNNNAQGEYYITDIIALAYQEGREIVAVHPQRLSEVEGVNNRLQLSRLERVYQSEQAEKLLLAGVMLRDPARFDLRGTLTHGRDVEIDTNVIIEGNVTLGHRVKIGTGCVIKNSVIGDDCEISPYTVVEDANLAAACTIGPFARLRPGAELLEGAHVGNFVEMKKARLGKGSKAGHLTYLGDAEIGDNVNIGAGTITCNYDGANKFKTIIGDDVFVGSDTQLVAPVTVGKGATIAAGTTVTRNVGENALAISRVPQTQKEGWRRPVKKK
Procedure: as §1

Guanlyate kinase = Guanlyate kinase (UniProt Q0TBG1)
Guanlyate kinase, sequence (Q0TBG1 whole entry): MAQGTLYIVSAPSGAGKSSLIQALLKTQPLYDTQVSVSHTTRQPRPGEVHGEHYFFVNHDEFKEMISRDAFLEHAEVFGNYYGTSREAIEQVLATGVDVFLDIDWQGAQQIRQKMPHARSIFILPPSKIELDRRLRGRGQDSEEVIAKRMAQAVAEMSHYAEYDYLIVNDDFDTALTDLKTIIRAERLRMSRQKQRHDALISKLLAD
Procedure: as §1

MurA = MurA (UniProt Q3YX52)
MurA, sequence (Q3YX52 whole entry): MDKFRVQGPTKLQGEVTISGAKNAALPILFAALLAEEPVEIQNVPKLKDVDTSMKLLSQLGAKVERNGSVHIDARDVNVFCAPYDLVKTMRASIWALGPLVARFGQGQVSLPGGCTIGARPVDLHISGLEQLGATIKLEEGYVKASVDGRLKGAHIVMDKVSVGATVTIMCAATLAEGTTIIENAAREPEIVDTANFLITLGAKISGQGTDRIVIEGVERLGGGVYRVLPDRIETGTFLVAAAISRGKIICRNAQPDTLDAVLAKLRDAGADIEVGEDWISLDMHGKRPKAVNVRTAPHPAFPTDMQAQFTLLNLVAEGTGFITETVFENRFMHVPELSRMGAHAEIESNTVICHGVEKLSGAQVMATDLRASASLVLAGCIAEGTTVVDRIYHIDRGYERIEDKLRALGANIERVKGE
Procedure: as §1

MurC = MurC (UniProt C4ZRI6)
MurC, sequence (C4ZRI6 whole entry, looked up): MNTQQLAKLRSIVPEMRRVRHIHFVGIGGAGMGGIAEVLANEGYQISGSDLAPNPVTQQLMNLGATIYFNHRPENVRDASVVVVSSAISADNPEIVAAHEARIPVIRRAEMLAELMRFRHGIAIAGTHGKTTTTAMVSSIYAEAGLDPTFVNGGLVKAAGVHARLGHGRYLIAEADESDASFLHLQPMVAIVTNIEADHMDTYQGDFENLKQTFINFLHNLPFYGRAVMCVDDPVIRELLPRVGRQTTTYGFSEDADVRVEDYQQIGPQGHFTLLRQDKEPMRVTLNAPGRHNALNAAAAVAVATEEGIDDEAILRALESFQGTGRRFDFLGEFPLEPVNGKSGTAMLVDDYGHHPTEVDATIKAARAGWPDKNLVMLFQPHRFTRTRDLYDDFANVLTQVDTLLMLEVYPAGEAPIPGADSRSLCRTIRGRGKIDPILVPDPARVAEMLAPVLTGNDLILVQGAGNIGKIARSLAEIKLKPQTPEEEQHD
Procedure: as §1

MurD = biological target: T1, MurD (UniProt P14900)
T1 sequence (whole entry): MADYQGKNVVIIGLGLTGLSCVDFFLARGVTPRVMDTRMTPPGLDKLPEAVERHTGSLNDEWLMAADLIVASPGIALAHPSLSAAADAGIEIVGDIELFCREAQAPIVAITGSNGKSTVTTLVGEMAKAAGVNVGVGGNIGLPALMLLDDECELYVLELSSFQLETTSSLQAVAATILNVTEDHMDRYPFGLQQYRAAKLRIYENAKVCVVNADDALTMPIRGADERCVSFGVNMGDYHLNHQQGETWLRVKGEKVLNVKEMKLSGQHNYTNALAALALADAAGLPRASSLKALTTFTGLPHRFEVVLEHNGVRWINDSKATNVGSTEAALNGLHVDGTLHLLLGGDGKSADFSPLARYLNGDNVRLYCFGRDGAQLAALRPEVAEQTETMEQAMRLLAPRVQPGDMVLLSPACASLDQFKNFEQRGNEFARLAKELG
Procedure: as §1

MurF = biological target: T2, MurF (UniProt P11880)
T2 sequence (whole entry): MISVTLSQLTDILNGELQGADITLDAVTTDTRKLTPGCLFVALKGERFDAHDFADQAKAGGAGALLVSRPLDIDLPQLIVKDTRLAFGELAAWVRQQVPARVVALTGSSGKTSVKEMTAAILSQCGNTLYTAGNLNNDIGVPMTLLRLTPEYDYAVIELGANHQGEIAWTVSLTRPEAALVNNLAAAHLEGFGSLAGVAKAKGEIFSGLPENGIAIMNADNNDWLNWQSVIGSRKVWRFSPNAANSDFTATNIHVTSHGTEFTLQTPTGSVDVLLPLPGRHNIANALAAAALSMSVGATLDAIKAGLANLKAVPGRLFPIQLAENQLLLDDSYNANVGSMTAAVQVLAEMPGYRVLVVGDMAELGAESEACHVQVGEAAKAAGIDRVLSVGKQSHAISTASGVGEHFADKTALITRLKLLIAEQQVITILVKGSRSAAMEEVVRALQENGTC
Procedure: as §1

RNA polymerase = tested on: RNA polymerase
Procedure: as §1

Cl.NC1CCN(c2c(F)cc3c(=O)c(C(=O)O)cn(C4CC4)c3c2Cl)C1 (centres undefined)
relative enzymatic activity (DNA gyrase): 0.213 ± 0.3 | relative enzymatic activity (DNA helicase): 0.622 ± 0.2 | relative enzymatic activity (DNA ligase): 0.994 ± 0.13 | relative enzymatic activity (DNA polymerase): 1.08 ± 0.17 | relative enzymatic activity (DNA primase): 0.872 ± 0.014 | relative enzymatic activity (GlmU): 0.974 ± 0.019 | relative enzymatic activity (Guanlyate kinase): 0.92 ± 0.21 | relative enzymatic activity (MurA): 0.73669 ± 0.0002 | relative enzymatic activity (MurC): 1.06 ± 0.063 | relative enzymatic activity (MurD): 0.606 ± 0.42 | relative enzymatic activity (MurF): 0.977 ± 0.24 | relative enzymatic activity (RNA polymerase): 0.809 ± 0.07

CC1(C)SC2C(N3C(=O)C(c4ccccc4)NC3(C)C)C(=O)N2C1C(=O)[O-].[K+] (centres undefined)
relative enzymatic activity (DNA gyrase): 1.14 ± 0.073 | relative enzymatic activity (DNA helicase): 0.458 ± 0.13 | relative enzymatic activity (DNA ligase): 1.67 ± 0.9 | relative enzymatic activity (DNA polymerase): 1.36 ± 0.37 | relative enzymatic activity (DNA primase): 0.776 ± 0.26 | relative enzymatic activity (GlmU): 0.948 ± 0.043 | relative enzymatic activity (Guanlyate kinase): 1.13 ± 0.1 | relative enzymatic activity (MurA): 0.219 ± 0.028 | relative enzymatic activity (MurC): 0.925 ± 0.025 | relative enzymatic activity (MurD): 0.563 ± 0.37 | relative enzymatic activity (MurF): 0.945 ± 0.14 | relative enzymatic activity (RNA polymerase): 0.90251 ± 0.00052

C=CC1=C(C(=O)O)N2C(=O)[C@@H](NC(=O)/C(=N\O)c3csc(N)n3)[C@H]2SC1
relative enzymatic activity (DNA gyrase): 0.489 ± 0.086 | relative enzymatic activity (DNA helicase): 0.523 ± 0.095 | relative enzymatic activity (DNA ligase): 0.92 ± 0.15 | relative enzymatic activity (DNA polymerase): 1.13 ± 0.24 | relative enzymatic activity (DNA primase): 0.774 ± 0.038 | relative enzymatic activity (GlmU): 0.988 ± 0.07 | relative enzymatic activity (Guanlyate kinase): 0.885 ± 0.068 | relative enzymatic activity (MurA): 0.212 ± 0.095 | relative enzymatic activity (MurC): 1 ± 0.028 | relative enzymatic activity (MurD): 0.619 ± 0.42 | relative enzymatic activity (MurF): 0.981 ± 0.22 | relative enzymatic activity (RNA polymerase): 0.894 ± 0.077

CC(C)[C@@H](CC[C@@H](C)[C@H]1CC[C@H]2[C@@H]3[C@H](O)C[C@H]4C[C@@H](NCCCNCCCCN)CC[C@]4(C)[C@H]3CC[C@]12C)OS(=O)(=O)O
relative enzymatic activity (DNA gyrase): 1.22 ± 0.062 | relative enzymatic activity (DNA helicase): 0.08494 ± 0.00041 | relative enzymatic activity (DNA ligase): 0.712 ± 0.095 | relative enzymatic activity (DNA polymerase): 0.0811 ± 0.015 | relative enzymatic activity (DNA primase): 0.432 ± 0.11 | relative enzymatic activity (GlmU): 0.899 ± 0.069 | relative enzymatic activity (Guanlyate kinase): 0.231 ± 0.024 | relative enzymatic activity (MurA): 0.17 ± 0.006 | relative enzymatic activity (MurC): 0.882 ± 0.078 | relative enzymatic activity (MurD): 0.6 ± 0.42 | relative enzymatic activity (MurF): 0.896 ± 0.23 | relative enzymatic activity (RNA polymerase): 0.14 ± 0.012

CCCC[P+](CCCC)(CCCC)Cc1ccc(NC(=O)[C@@H](Cc2ccc3ccccc3c2)N=C(NC2CCCCC2)NC2CCCCC2)cc1
relative enzymatic activity (DNA gyrase): 0.0368 ± 0.052 | relative enzymatic activity (DNA helicase): 0.0252 ± 0.0031 | relative enzymatic activity (DNA ligase): 0.897 ± 0.14 | relative enzymatic activity (DNA polymerase): 0.636 ± 0.1 | relative enzymatic activity (DNA primase): 0.576 ± 0.037 | relative enzymatic activity (GlmU): 0.139 ± 0.0022 | relative enzymatic activity (Guanlyate kinase): 0.245 ± 0.019 | relative enzymatic activity (MurA): 0.0381 ± 0.0081 | relative enzymatic activity (MurD): 0.092 ± 0.023 | relative enzymatic activity (MurF): 0.108 ± 0.018 | relative enzymatic activity (RNA polymerase): 0.2596 ± 0.002

CO[C@@H]1[C@@H](OC(=O)c2ccc(C)[nH]2)[C@@H](O)[C@@H](Oc2ccc3c(c2C)OC(=O)[C@H](NC(=O)c2[nH]cc(CC(=O)Nc4cc5ccc(O[C@@H]6OC(C)(C)[C@H](OC)[C@@H](OC(=O)c7ccc(C)[nH]7)[C@H]6O)c(C)c5oc4=O)c2C)C3)CC1(C)C
relative enzymatic activity (DNA gyrase): 0.165 ± 0.23 | relative enzymatic activity (DNA helicase): 0.0977 ± 0.012 | relative enzymatic activity (DNA ligase): 0.835 ± 0.013 | relative enzymatic activity (DNA polymerase): 0.759 ± 0.06 | relative enzymatic activity (DNA primase): 0.876 ± 0.11 | relative enzymatic activity (GlmU): 0.892 ± 0.021 | relative enzymatic activity (Guanlyate kinase): 0.72 ± 0.087 | relative enzymatic activity (MurA): 1.09 ± 0.059 | relative enzymatic activity (MurC): 2.26 ± 0.28 | relative enzymatic activity (MurD): 0.869 ± 0.57 | relative enzymatic activity (MurF): 1.26 ± 0.26 | relative enzymatic activity (RNA polymerase): 0.715 ± 0.093

CC(C)(ON=C(C(=O)NC1C(=O)N2C(C(=O)[O-])=C(C[n+]3ccccc3)CSC12)c1csc(N)n1)C(=O)O (centres undefined)
relative enzymatic activity (DNA gyrase): 0.0358 ± 0.051 | relative enzymatic activity (DNA helicase): 0.494 ± 0.12 | relative enzymatic activity (DNA ligase): 1.08 ± 0.29 | relative enzymatic activity (DNA polymerase): 0.444 ± 0.021 | relative enzymatic activity (DNA primase): 0.593 ± 0.11 | relative enzymatic activity (GlmU): 0.79 ± 0.019 | relative enzymatic activity (Guanlyate kinase): 0.876 ± 0.015 | relative enzymatic activity (MurA): 0.0456 ± 0.016 | relative enzymatic activity (MurD): 0.548 ± 0.37 | relative enzymatic activity (MurF): 0.924 ± 0.15 | relative enzymatic activity (RNA polymerase): 0.137 ± 0.0022

CC1(C)S[C@@H]2[C@H](NC(=O)[C@H](N)c3ccccc3)C(=O)N2[C@H]1C(=O)OCOC(=O)[C@@H]1N2C(=O)C[C@H]2S(=O)(=O)C1(C)C
relative enzymatic activity (DNA gyrase): 0.828 ± 0.25 | relative enzymatic activity (DNA helicase): 0.472 ± 0.23 | relative enzymatic activity (DNA ligase): 0.742 ± 0.024 | relative enzymatic activity (DNA polymerase): 0.512 ± 0.72 | relative enzymatic activity (DNA primase): 0.809 ± 0.025 | relative enzymatic activity (GlmU): 0.994 ± 0.012 | relative enzymatic activity (Guanlyate kinase): 0.946 ± 0.046 | relative enzymatic activity (MurA): 0.6 ± 0.24 | relative enzymatic activity (MurC): 1.08 ± 0.1 | relative enzymatic activity (MurD): 0.58 ± 0.38 | relative enzymatic activity (MurF): 1.11 ± 0.15 | relative enzymatic activity (RNA polymerase): 0.868 ± 0.042
